Source: PubChem BioAssay (The Scripps Research Institute Molecular Screening Center)
FBW7 activator: FBW7 E3 ligase activators, primary screen, biochemical, AlphaScreen, human; 650,000 tested, 0.13% active; AlphaScreen FBW7–phospho-cyclin E peptide binding, activator screen; F-box/WD repeat-containing protein 7 (Homo sapiens), Q969H0; AID 1259310, 2017; normalized activity (activation), % at 26.1 µM; in the data active = normalized activity above about 1.9%;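 note: purified mutant Fbw7 with reduced substrate affinity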
TEAD-YAP block: TEAD-YAP interaction inhibition, primary screen, TEAD-YAP interaction inhibitor project, luminescence, HEK-TIYL cells; TEAD-Gal4/YAP UAS-luciferase luminescence; inhibition, % at 9.12 µM; 640,000 tested, 1.4% active; AID 1259422, 2018; in the data active = inhibition above about 32%;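 note: 0% = median of test compound wells and 100% = reference inhibitor wells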
GPR151 activ: activators of human GPR151, primary screen, cell-based, PathHunter beta-arrestin, luminescence | G-protein coupled receptor 151 (Homo sapiens), Q8TDV0 | PathHunter beta-arrestin GPR151 cells | activation, % at 11.2 µM | 650,000 tested, 1% active | AID 1508602, 2020; in the data active = activation above about 4.9%;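 note: 0% = median of compound wells and 100% = cells with positive control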
Target sequence (Q8TDV0 whole entry, looked up): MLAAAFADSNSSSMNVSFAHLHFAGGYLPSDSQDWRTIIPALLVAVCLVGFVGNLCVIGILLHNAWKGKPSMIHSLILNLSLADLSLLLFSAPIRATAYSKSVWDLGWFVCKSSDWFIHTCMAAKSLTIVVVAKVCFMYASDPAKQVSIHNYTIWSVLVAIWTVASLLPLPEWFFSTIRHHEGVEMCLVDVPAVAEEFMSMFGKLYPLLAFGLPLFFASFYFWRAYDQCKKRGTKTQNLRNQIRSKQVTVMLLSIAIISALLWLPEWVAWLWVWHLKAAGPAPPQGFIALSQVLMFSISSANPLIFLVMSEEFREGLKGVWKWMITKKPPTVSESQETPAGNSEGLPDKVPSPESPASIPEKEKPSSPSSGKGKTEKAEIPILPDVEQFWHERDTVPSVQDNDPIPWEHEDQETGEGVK
MITF primary: MITF inhibitors, primary screen, biochemical, AlphaScreen, human. Microphthalmia-associated transcription factor (Homo sapiens), O75030. AlphaScreen MITF homodimerization, bead proximity signal. inhibition, % at 2.6 µM. 650,000 tested, 0.91% active. AID 1259374, 2018; in the data active = inhibition above about 50%;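 note: 0% = vehicle wells with protein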
* hit, by the source's call. Most compounds without a hit are left out; they make up all but 3.5% or so of the library.

SMILES	FBW7 activator	TEAD-YAP block	GPR151 activ	MITF primary
COc1cc(C2CC(=O)NC(SCC(=O)Nc3cc(C)ccc3C)=C2C#N)ccc1O (stereo unspecified)	0.0	3.5	0.3	9.4
CCN(CC)c1ccc(/C=N/NC(=O)c2nonc2N)cc1	-0.2	45.6*	-3.9	-19.3
O=C(O)C(=O)/C(=C\c1ccsc1)c1ccc2ccccc2n1	-0.1	45.4*	-4.8	21.8
COc1cc(C(Nc2ccccn2)c2ccc3ccc(C)nc3c2O)cc(OC)c1O (stereo unspecified)	-0.3	32.6*	-0.5	19.1
COc1ccc2c(-c3ccccc3)cc(NCCCN(C)C)nc2c1	0.4	-12.8	-1.4	68.1*
CCn1nccc1C(=O)NC1C(=O)N2C(C(=O)O)=C(COC(C)=O)CSC12 (stereo unspecified)	0.0	-2.5	-0.3	5.1
O=C(N/N=C/c1cc(Cl)ccc1O)c1cccs1	-0.6	55.4*	-0.2	40.4
CCc1ccc(OCC(=O)NNC(=O)c2ccc(Cl)c([N+](=O)[O-])c2)cc1	-0.1	-2.4	0.3	-5.4
COC(=O)c1cn(NC(=O)c2ccccn2)c(=O)c2ccccc12	-0.1	62.1*	-1.2	100.4*
CCC(C)(C(=O)NC1CCCC1)N(Cc1ccco1)C(=O)CNC(=O)c1ccccc1 (stereo unspecified)	2.3*	10.3	0.0	6.7
O=C(CN1CCOCC1)Nc1ccc(OCc2ccccc2)cc1	0.0	32.8*	0.3	-5.0
O=C(c1ccccc1Br)N1CCN(c2ccc([N+](=O)[O-])c(NCc3ccccc3)c2)CC1	-0.5	-15.2	1.0	-14.7
COc1cccc(C(=O)Nc2ccc(N3CCCCC3=O)c(C)c2)c1	-0.2	75.5*	-10.6	-8.1
O=C(CCc1ccccc1)NC(c1ccc2c(c1)OCO2)c1c(O)ccc2ccccc12 (stereo unspecified)	0.0	-0.7	-0.7	-2.5
O=C(Cc1ccccc1)c1ccc(O)cc1O	0.2	-4.5	1.1	11.9
CCN(CC)c1ccc(C2NC(=O)NC(C)=C2C(=O)OCc2ccc3c(c2)OCO3)cc1 (stereo unspecified)	-0.1	17.1	-0.9	9.2
Cc1cccc(C(C)C)c1NC(=O)CN(c1ccccc1Cl)S(C)(=O)=O	0.6	-5.1	1.5	7.2
CCOC(=O)c1[nH]c(C)c(C(=O)/C=C/c2ccc(N(C)C)c([N+](=O)[O-])c2)c1C	0.1	49.7*	1.0	12.9
Cc1[nH]ncc1-c1ccc2nc(C3COc4ccccc4C3)[nH]c(=O)c2c1 (stereo unspecified)	1.0	49.5*	-1.5	17.4
O=C(OCc1ccc(Br)cc1)c1ccc(O)cc1	0.7	-3.5	-1.2	15.3
COc1ccc(NC(=O)c2cc(Br)ccc2Cl)cc1N1CCCC1=O	-0.1	-14.4	1.5	9.7
CCOc1ccc(N(CC(=O)N2CCOCC2)S(C)(=O)=O)cc1	2.1*	14.3	-1.6	17.9
CCN1CCN(Cc2nnnn2Cc2ccco2)CC1	0.0	17.3	-1.2	10.4
O=C(Cn1cncn1)N/N=C/c1ccccc1Cl	0.2	1.4	1.4	12.3
COc1ccc(-c2csc(NC(=O)c3ccc(S(=O)(=O)N4CC(C)OC(C)C4)cc3)n2)c(OC)c1 (stereo unspecified)	0.0	32.3*	-0.3	-1.2
SMILES	FBW7 activator	TEAD-YAP block	GPR151 activ	MITF primary
CC(C)CCOc1ccc(C(=O)NCCCCCC(=O)O)cc1	0.0	38.3*	-1.0	2.5
C=CCN(c1ccccc1)S(=O)(=O)c1ccc2[nH]cc(C(=O)NCCc3ccccc3)c(=O)c2c1	0.0	2.0	-2.3	0.5
CCc1cccc(CC)c1NC(=O)CSc1nc2ccc(NC(=O)c3ccc(C)cc3)cc2s1	0.4	-18.9	1.0	21.2
C#CCNC(=O)NCCCCCCNC(=O)NCC#C	-0.1	2.4	-0.4	3.4
C/C(Cl)=C/Cn1c(NCCc2ccccc2)nc2c1c(=O)n(C)c(=O)n2C	-0.2	5.9	0.3	-1.0
O=C(c1ccc2c(=O)n(Cc3ccc(Cl)cc3)c(=S)[nH]c2c1)N1CCN(Cc2ccc3c(c2)OCO3)CC1	-0.2	6.7	-0.9	-8.3
CC(C)c1cc(C(=O)Nc2ccc(Cl)cn2)nn1-c1nc2ccccc2s1	0.1	46.5*	0.7	15.6
Clc1ccc2nc(CSc3nnnn3-c3ccccc3)c(Br)n2c1	0.1	11.3	-0.6	-4.8
COC(=O)C1=C(C)Nc2ncnn2C1c1ccccc1F (stereo unspecified)	0.0	1.3	-0.3	-0.7
Cc1ccc(-c2nn(CN3CCCc4ccccc43)c(=S)n2-c2ccccc2)cc1	0.0	48.7*	0.9	14.1
